Compounds without any hit were thinned out: in the full panel of roughly 83,000, 20% have a hit.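 Compound tested at a single concentration for 48 hours in 96-well plates; a percent growth value below 10 was scored as active.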 A number with no mark means an inactive call. Active and inactive are the calls of the source.
System: IGROV1 ovarian
Experiment: NCI-60 one-dose screen, 48 h (100 = growth as untreated, 0 = no growth, -100 = all killed)
Conditions: 10 µM unless noted
Experimental: Growth inhibition of the IGROV1 human tumor cell line is measured as a screen for anti-cancer activity. Cells are grown in 96 well plates and exposed to the test compound for 48 hours. Compounds are tested at a single concentration, which is 10^-5 M for most compounds. The reported endpoint is percent growth (GI% or GIPRCNT), where numbers from 0 - 100% represent growth inhibition, and numbers from -100% - 0 represent cell death. For example, a value of 40 represents 60% growth inhibition. A value of 0 means no net growth occurred over the course of the experiment. A value of -40 indicates 40% of cells at the beginning of the experiment died by the end of the experiment. A value of -100 means all cells are dead at the end of the experiment.
NCI-60 Human Tumor Cell Lines Screen was performed using the standard one-dose NCI protocol, which is described in more detail at https://dtp.cancer.gov/discovery_development/nci-60/default.htm.
Compounds with GIPRCNT values below 10 were considered active. Activity score was based on GIPRCNT using the following formula: […]
Score is 0 for GIPRCNT values of 100 or above, 50 for GIPRCNT values of 0, and 100 for GIPRCNT values of -100.

Row | Compound | growth
1 | O=C(Nc1ccc(Nc2ccncc2)cc1)c1ccc(Nc2ccnc3ccc([N+](=O)[O-])cc23)cc1 | 97%
2 | COc1cc(/C=C/C(=O)c2cccc(-n3cc(-c4ccc(Cl)cc4)[nH]c3=O)c2)ccc1O | -10.6% (active)
3 | O=C1c2cccnc2C(=O)c2c1c(C(=O)OCCc1ccccn1)c1ccccn21 | -0.716% (active)
4 | COc1cc2c(c(OC)c1OC)C(=O)CC(c1cccc(C(=O)Nc3ccc(C#N)cc3)c1)O2 (stereo not given) | 88.5%
5 | CCOC(=O)/C=C1\S/C(=N\Nc2cc(=O)[nH]c3ccc(Br)cc23)N(c2ccccc2)C1=O | 58.7%
6 | N#Cc1ccc(/C=C/c2cn(-c3ccccc3)nc2-c2cccc([N+](=O)[O-])c2)cc1 | 51.2%
7 | Cn1cc(-c2nc3c(F)cc4[nH]ncc4c3c3c2CCCC3)c(C(F)(F)F)n1 | 24%
8 | O=CCCCOCc1ccccc1 | 101%
9 | CN1CCN(c2ccc(NC3=CC(=O)c4ncncc4C3=O)cc2)CC1 | -86.6% (active)
10 | C=C(C)[C@@H]1CC[C@]2(C)[C@H](C=CC3=C4C[C@@](C)(CO)CC[C@]4(C)CC[C@]32C)[C@@]1(C)CCCN | 6.46% (active)
11 | Cc1ccc(OCCOCCOCCOc2ccc(C)n(O)c2=S)c(=S)n1O | 72%
12 | COc1ccc(/C=N/Nc2c3ccccc3nc3ccccc23)cc1 | 88.2%
13 | O=C(/C=C/c1ccccc1)N(C1CCCCC1)C1CCCCC1 | 116%
14 | O=C(Cc1ccc(/C=C/C(=O)c2ncc[nH]2)cc1)Nc1cc(F)c(F)c(F)c1 | 55.8%
15 | Oc1c(I)cc(I)cc1CN(Cc1ccccn1)Cc1ccccn1 | 15.3%
16 | COc1ccc(CN2C(=O)OC(C)(COC(C)=O)C2=O)cc1 (stereo not given) | 107%
17 | COC(=O)[C@@]12CC=C(C)[C@]3(C[C@H](c4ccoc4)OC3=O)[C@H]1C=C[C@@H](O)[C@@]2(O)C(=O)OC | 92.4%
18 | COc1ccc(C(=O)C/C(=C\c2ccc(O)c(OC)c2)C(=O)NN)cc1 | 82.6%
19 | O=S(O)c1cc(Cl)cc(Cl)c1OCc1ccccc1 | 109%
20 | Nc1c(Br)cc2c(c1Br)Cc1cc([N+](=O)[O-])ccc1-2 | 135%

Row | Compound | growth
21 | CC(C)n1c2ccc(Br)cc2c2c3c(c4c5ccccc5ccc4c21)C(=O)NC3=O | 84.8%
22 | Oc1nc(NCc2ccccc2)sc1/C=C1\C=Nc2ncccc21 | 67.2%
23 | C=C1SC(=Nc2ccccc2Cl)N(C(=O)c2sc3ccccc3c2Cl)C1(C)C | 297%
24 | Cc1oc(-c2ccc(Cl)cc2)nc1C1=NN(C(=O)c2ccncc2)C(c2ccccc2)C1 (stereo not given) | 71.3%
25 | COc1ccc(-c2cc(-c3cn(-c4cccc(Cl)c4)nc3-c3ccc(OC)cc3)on2)cc1 | 97.5%
26 | c1ccc(-c2ccc3c(c2)C2(CCNCC2)CN3)cc1 | 73%
27 | Nc1cccc(-c2ccc(COc3ccc(CC4SC(=O)NC4=O)cc3)cc2)c1 (stereo not given) | 57.5%
28 | ClC(Cl)c1nc(-c2ccccc2)n2nc(-c3ccccc3)cc2n1 | 52.7%
29 | COc1ccc2[nH]cc(-c3nonc3-c3c[nH]c4ccc(Br)cc34)c2c1 | 65.3%
30 | Nc1ncnc2c1N=C(c1ccc(Cl)cc1)CC(c1cccc(Nc3ccnc4cc(Cl)ccc34)c1)N2 (stereo not given) | 66.7%
31 | CC(C)C1C2=C(NCCN1C(=O)c1ccncc1)C(C)(C)N(Cc1ccccc1)C2=O (stereo not given) | 101%
32 | O=C(C[C@]1(O)C(=O)Nc2ccc(Br)cc21)c1ccco1 | 92.7%
33 | CNC(=O)c1cc(Oc2ccc3c(c2)sc2nc(-c4ccc(NC(=O)[C@@H](NC(=O)OC)C(C)C)cc4)cn23)ccn1 | 82.2%
34 | CCN(CCNc1ccc(C)c2sc3cc(Cl)ccc3c(=O)c12)CC(C)(C)O | 50.7%
35 | COCCn1cc(-c2nc(-c3cn(CCOC)c4ncccc34)cs2)c2cc(F)ccc21 | 30.1%
36 | CC(O)CNC(Cc1ccccc1)c1ccc2c(c1)OCO2 (stereo not given) | 101%
37 | Fc1cc2[nH]ncc2c2c3c(c(-c4cn[nH]c4C(F)(F)F)nc12)CCCC3 | 0.245% (active)
38 | O=C(/C=C/c1ccco1)Nc1ncc(Cc2cc(Cl)ccc2Cl)s1 | 21.3%
39 | CCCCCc1ccc(S(=O)(=O)Nc2cc(-c3csc(NC(C)=O)n3)ccc2N2CCN(C)CC2)cc1 | 62.1%
40 | CC1(C)N=C(N)N=C(N)N1c1cc(Cl)ccc1Cl | 68.4%

Reference: PubChem BioAssay (NCI)
